A selection: hits, their analogues and other compounds. The true share with any hit is near 8.1%.
Hedgehog inh – Hedgehog pathway signaling inhibitors, primary screen, luminescence, Shh-LIGHT2 cells, Gli-luciferase; hit rate 2.1% among 22,000; AID 2313, 2010; Shh-LIGHT2 Gli-luciferase reporter, 30 h; inhibition, % (test concentration not listed);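 active = mean inhibition across valid replicates above about 65%, limit read from the data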;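 note: pathway switched on by Shh-conditioned medium diluted 1 in 25 in low serum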
NOMO-1 viab – NOMO-1 AML cell viability reduction, primary screen, STK33 inhibitor project, CellTiter-Glo luminescence | NOMO-1 AML viability, 72 h | inhibition, % (concentration not given with the values) | hit rate 7.5% among 37,000 | AID 2330, 2010; in the data active = inhibition above about 80%
MITF inhib – inhibitors of MITF, primary screen, MITF inhibitor project, cell-based, luminescence; hit rate 0.28% among 37,000; inhibition, % (test concentration not listed); TRPM1 promoter luciferase, 24 h; in the data active = inhibition above about 85%;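 note: human melanocyte line stably carrying TRPM1 promoter luciferase reporter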
PD-1 reversal – activators reversing PD-1 mediated T-cell inhibition, primary screen, luminescence, primary human CD4 T cells, PD-L1 beads; CellTiter-Glo 96 h; activation, % (no concentration beside the values); 29,000 tested, under 10 active; AID 2316, 2010; call rule not given here;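 note: 0% = median vehicle wells and 100% = positive control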
* marks the source's active call; other numbers are inactive results; ? = inconclusive; . = no result given.

SMILES	Hedgehog inh	NOMO-1 viab	MITF inhib	PD-1 reversal
COc1ccc(C2CC(c3ccc(Br)cc3)=NN2C(=O)CCN2CCOCC2)cc1 (stereo not given)	40.2	40.0	-8.8	-0.9
Cc1csc2sc(-c3ccnc(SCc4ccccc4)n3)c(C)c12	-2.0	-2.5	-5.2	1.0
CCCC1=NN(C(=O)C(C)(C)C)C(=O)C1Cc1c(F)cccc1Cl (stereo not given)	6.8	?	6.1	-0.3
Cc1ccc(NC(=O)c2ccc(OC(=O)CN3C(=O)c4ccccc4C3=O)cc2)cc1	.	42.8	-74.0	.
Fc1ccc(Nc2nc3ccccc3nc2Nc2ccc(F)cc2)cc1	.	135.3*	34.6	-6.8
COc1ccc(N(CC(=O)Nc2cccc(Br)c2)S(C)(=O)=O)cc1	.	-0.8	1.0	0.2
C[C@H]1CN([C@@H](C)CO)C(=O)Cc2cc(NC(=O)Nc3ccc(C(F)(F)F)cc3)ccc2O[C@@H]1CN(C)Cc1ccc(Cl)c(Cl)c1	-8.3	22.1	8.9	.
COc1ccc(N2Cc3ccccc3C3(CCOCC3)C2=N)cc1	-30.4	39.1	13.5	-1.2
O=C1c2ccccc2C(=O)N1CCCc1nc2c3c4c(sc3ncn2n1)CCCCC4	.	6.6	-17.1	0.4
Cc1noc(C)c1S(=O)(=O)Nc1ccc2c(c1)C(=O)N([C@@H](C)CO)C[C@@H](C)[C@H](CN(C)Cc1ccc(C(=O)Nc3ccccc3N)cc1)O2	.	11.7	-16.0	-1.6
Cc1ccc(S(=O)(=O)N2c3ccccc3C(C)(c3ccccc3)CC2(C)C)cc1 (stereo not given)	57.0	107.5*	41.0	-1.1
COc1ccccc1NC(=O)CSc1ncnc2sc(-c3ccccc3)cc12	.	43.0	?	.
O=C(/C=C/c1ccc(O)c(O)c1)OCCc1ccccc1	76.9*	141.5*	-31.7	-11.3
O=C(O)CCSc1nc2ccccc2s1	.	16.9	?	.
C[C@@H]1CN([C@H](C)CO)C(=O)c2cccc(NC(=O)CCCCCC(=O)Nc3ccccc3N)c2O[C@@H]1CN(C)S(=O)(=O)c1ccc(Cl)cc1	.	94.6*	20.6	1.5
C[C@@H]1CN([C@H](C)CO)C(=O)Cc2cc(NC(=O)CCCCCC(=O)Nc3ccccc3N)ccc2O[C@H]1CN(C)Cc1ccncc1	.	-4.1	-18.4	1.9
COc1cc(CO)ccc1OCc1cccc(C(=O)O)c1	.	18.5	93.3*	2.2
C=C1CCC2(C(=O)O)CCC3(C)C(=CCC4C5(C)C[C@@H](O)[C@H](O)C(C)(CO)C5CCC43C)C2C1C (stereo not given in full)	12.2	.	.	.
CC(C)NC(=O)Nc1cccc2c1O[C@H](CN(C)Cc1ccc(C(=O)Nc3ccccc3N)cc1)[C@H](C)CN([C@@H](C)CO)C2=O	.	139.4*	17.1	-2.6
Cc1oc2c(c1C(=O)NCCCn1ccnc1)C(=O)c1ccccc1C2=O	110.2*	141.3*	65.7	-5.4
C=CCc1c(C)[nH]c(=S)[nH]c1=O	1.9	-19.6	7.0	0.3
COC(=O)c1cc2c(C)nn(-c3ccccc3)c2s1	-9.3	8.5	-1.4	0.3
COc1ccc(NC(=O)Nc2ccc3c(c2)CC(=O)N([C@H](C)CO)C[C@@H](C)[C@@H](CN(C)Cc2ccc(-c4ccccc4)cc2)O3)cc1	13.0	111.6*	3.9	-2.0
C[C@H](CO)N1C[C@H](C)[C@H](CN(C)Cc2ccc(Oc3ccccc3)cc2)Oc2c(NC(=O)c3ccc(-c4nccs4)cc3)cccc2C1=O	42.6	112.4*	-3.5	-2.8
C[C@@H]1CN([C@@H](C)CO)C(=O)Cc2cc(NC(=O)NC3CCCCC3)ccc2O[C@@H]1CN(C)Cc1ccncc1	-21.6	-1.5	-7.3	-0.6
SMILES	Hedgehog inh	NOMO-1 viab	MITF inhib	PD-1 reversal
Cc1ccc(Cl)cc1N(CC(=O)Nc1ccc(C(F)(F)F)cc1)S(C)(=O)=O	.	118.1*	69.0	-6.2
C[C@H](CO)N1C[C@H](C)[C@H](CN(C)Cc2ccc(C(F)(F)F)cc2)Oc2ccc(NC(=O)Nc3ccc(F)cc3)cc2C1=O	.	33.1	21.6	-5.3
Cc1ccc(NC(=O)COc2c(C)cc(Cl)cc2Cl)c([N+](=O)[O-])c1	.	-13.1	-16.8	1.8
C[C@@H]1CN([C@@H](C)CO)C(=O)Cc2cc(NC(=O)Nc3cccc4ccccc34)ccc2O[C@@H]1CN(C)C(=O)Nc1ccc(C(F)(F)F)cc1	27.8	107.3*	24.1	-6.0
CCOC(=O)c1ccc(NC(=O)C2CC(C)=C(C)CC2C(=O)O)cc1 (stereo not given)	.	22.0	-28.2	1.4
CC(C)NC(=O)Nc1cccc2c1O[C@@H](CN(C)S(=O)(=O)c1ccc(F)cc1)[C@@H](C)CN([C@@H](C)CO)C2=O	79.7*	-5.2	-3.7	0.8
Cc1ccc2ccc(C(Nc3ccccn3)c3ccccc3Cl)c(O)c2n1 (stereo not given)	.	106.0*	53.9	-11.3
CC(C)CC(=O)c1c(O)cc(O)cc1OC1OC(COC(=O)c2cc(O)c(O)c(O)c2)C(O)C(O)C1O (stereo not given)	-16.2	.	.	.
Cc1ccc(S(=O)(=O)Nc2ccc3c(c2)C(=O)N([C@H](C)CO)C[C@@H](C)[C@@H](CN(C)Cc2ccc(-c4ccccc4)cc2)O3)cc1	.	121.6*	30.7	-2.3
COc1nnc(-c2ccc(N3CCOCC3)c(NS(=O)(=O)c3ccc(Cl)cc3)c2)c2ccccc12	.	10.5	10.1	0.3
C=C1C(=O)O[C@@H]2/C=C(/C)[C@@H]3C/C=C(/C[C@@H](OC(=O)/C(=C/CO)CO)[C@@H]12)C[C@@](O)(C(C)C)C(=O)O3	?	107.5*	-27.8	-10.2
C[C@H](CO)N1C[C@H](C)[C@H](CN(C)Cc2ccc(Oc3ccccc3)cc2)Oc2ccc(NC(=O)CCC(F)(F)F)cc2CC1=O	-28.8	39.5	-5.0	-1.7
C[C@H](CO)N1C[C@H](C)[C@H](CN(C)Cc2ccc(C(F)(F)F)cc2)Oc2c(NC(=O)c3nc4ccccc4s3)cccc2C1=O	-1.6	95.6*	35.3	-7.2
C[C@H](CO)N1C[C@H](C)[C@@H](CN(C)Cc2ccc(C(=O)O)cc2)Oc2c(NC(=O)c3nc4ccccc4s3)cccc2C1=O	27.9	18.3	12.2	-1.3
Cc1noc(C)c1NC(=O)Nc1ccc2c(c1)CC(=O)N([C@@H](C)CO)C[C@H](C)[C@H](CN(C)Cc1ccc(Cl)c(Cl)c1)O2	22.3	114.2*	-36.0	-0.3
C[C@H]1CN([C@@H](C)CO)C(=O)c2cc(NC(=O)Nc3ccc(C(F)(F)F)cc3)ccc2O[C@@H]1CN(C)Cc1ccc(Cl)c(Cl)c1	.	117.0*	17.8	-6.3
COC(=O)c1ccc(OCC(=O)Nc2ccc(C(C)=O)cc2)cc1	.	23.9	-38.1	.
C[C@H](CO)N1C[C@H](C)[C@H](CN(C)C(=O)Nc2ccc(C(F)(F)F)cc2)Oc2c(NC(=O)NC3CCCCC3)cccc2C1=O	2.2	105.7*	8.4	-4.0
O=C(CCCN1C(=O)c2ccccc2C1=O)Nc1ccc(Nc2ccccc2)cc1	.	102.4*	-42.9	-8.7

Screening data from PubChem BioAssay.
